Compounds with a hit are over-represented: about 7.9% of the library has one in this group of screens.
MARV entry inh – qHTS for inhibitors of binding or entry into cells for Marburg Virus. Potency, µM (series often up to 37.8 µM), hits mostly inhibitors. Marburg virus pseudotyped entry inhibition, cell reporter. 300,000 tested, 1.8% active. AID 540276, 2011; calls by dose curve; tested in HEK293 cells
FMDV antiviral – High Throughput Screening for Foot and Mouth Disease Virus Antivirals; Potency, µM (top dose mostly 57.9 µM), hits mostly inhibitors; AID 1159524, 2015; 410,000 tested, 1.2% active; FMDV antiviral cell-based qHTS; calls by dose curve; tested in HEK293T cells; further: read-out not given here; nearly all actives have a fitted effect of over 45% in size
HCMV antiviral – qHTS Assay for inhibitors of the human cytomegalovirus (HCMV); HFF cells, HCMV-luciferase reporter, 72 h; stronger effect = lower value; activity change, negative = inhibition, % at 57.5 µM; 410,000 tested, 4.5% active; in the data active means activity change below about -60%; inconclusive means no clear call, values can overlap the other calls; inactive means above about -39%
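Two-dose cell screen: HFF monolayers treated with compounds and infected with luciferase-expressing HCMV at 1 PFU/cell, 72 h at 37C, then lysed for luciferase measurement.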
HCV inh – qHTS Assay for Inhibitors of Hepatitis C Virus (HCV); 340,000 tested, 3.4% active; Huh7.5.1 HCVcc-Cre infection, luciferase reporter, 44 h; Potency, µM (series often up to 41.8 µM), actives largely listed as inhibitors; active means well fitted inhibition curve with a large enough effect; inconclusive means small, poorly fitted or top-dose-only effect, or another doubt; inactive means no such curve, though single readings can be large or run the other way
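A cell-based infection assay in which seeded cells (1,000 per well) receive test compound after 4 h, are inoculated with HCVcc-Cre at approximately 0.5 moi, and are incubated 44 h before luminescence detection.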
Lassa entry inh – qHTS for Inhibitors of binding or entry into cells for Lassa Virus; Lassa virus pseudotype entry inhibition, cell reporter; Potency, µM (doses to about 37.9 µM), actives largely listed as inhibitors; 300,000 tested, 1.2% active; calls by dose curve; tested in HEK293 cells; further: nearly all actives have a fitted effect of over 50% in size
Each line names hits and unclear results; the compound was inactive in the other large screens.

COc1cc(CN(C(=S)NCC(=O)NC2CCCC2)C2CCCC2)cc(OC)c1OC	none
CNC(=S)NCCCCc1cnc[nH]1	none (no result: MARV entry inh, HCMV antiviral, HCV inh, Lassa entry inh)
CN(C)CCNC(=O)c1coc(=O)c(Br)c1	none
CCc1cccc(CC)c1NC(=O)COC(=O)/C(C#N)=C/c1ccc(OC)cc1	none
O=C(/C=C/c1ccc(Cl)cc1)NC(=S)Nc1ccc(NC(=O)c2ccco2)cc1	MARV entry inh inconclusive, HCMV antiviral -70, HCV inh inconclusive, Lassa entry inh 1.6µM
O=C(Nc1cccc(S(=O)(=O)N2CCCC2)c1)c1ccc2c(c1)OCO2	none
CN1CCN(CCCN2c3ccccc3Sc3ccc(S(=O)(=O)N(C)C)cc32)CC1	FMDV antiviral inconclusive, HCV inh inconclusive (no result: MARV entry inh, Lassa entry inh)
CCC(C)c1ccc(N(C(=O)c2ccco2)C(C(=O)NC2CCCC2)c2cccnc2)cc1 (stereo not drawn)	MARV entry inh inconclusive, HCV inh inconclusive, Lassa entry inh inconclusive
Cc1c(C(=O)N2CCN(C(C)C)CC2)sc2ncnc(NCc3ccco3)c12	none (no result: MARV entry inh, HCMV antiviral, HCV inh, Lassa entry inh)
Clc1ccc(COc2cccc(CNCc3ccncc3)c2)cc1	FMDV antiviral inconclusive, HCMV antiviral -74.9, HCV inh inconclusive, Lassa entry inh inconclusive
O=c1cnc2cnc(N3CCNCC3)nc2n1C1CC1	none (no result: MARV entry inh, HCMV antiviral, HCV inh, Lassa entry inh)
Cc1c(C(=O)NCC2(N3CCOCC3)CCCCC2)cnn1-c1nccc(-c2ccccc2F)n1	none (no result: MARV entry inh, HCMV antiviral, HCV inh, Lassa entry inh)
Cn1c(O)c(N=NC(=O)c2ccccc2O)c2ccccc21	MARV entry inh inconclusive, HCV inh inconclusive, Lassa entry inh inconclusive
CC(=O)c1ccc(NC(=O)N2CCN(c3cccc(Cl)c3)CC2)cc1	MARV entry inh inconclusive, HCV inh 13µM
CC(C)Cc1ccc(C(=O)NCCOc2ccccc2)o1	Lassa entry inh 2.8µM
Cc1ccc(C)c(C(=O)Cn2ncc(Cl)c(Cl)c2=O)c1	MARV entry inh 10µM, FMDV antiviral 32µM, HCMV antiviral -97, HCV inh 10µM, Lassa entry inh inconclusive
Cc1cccc(OS(=O)(=O)NC(=O)OCC2CCCN3CCCCC23)c1 (stereo not drawn)	FMDV antiviral 32µM
COc1ccc(OC)c(CNC(=O)C2CCCN(S(=O)(=O)N3CCC(C)CC3)C2)c1 (stereo not drawn)	none (no result: MARV entry inh, Lassa entry inh)
CCOc1ccc(OCCSc2nc3ccccc3[nH]2)cc1	HCMV antiviral -76, HCV inh inconclusive (no result: FMDV antiviral)
Cc1ccccc1-n1c(SCC(=O)Nc2ccc3c(c2)OCO3)nnc1-c1ccccn1	MARV entry inh inconclusive, HCV inh 22µM
CC(=O)OC[C@H]1O[C@@H](ON=C[C@@H](C)[C@H](OCc2ccccc2)C(C)C)[C@@H](OC(C)=O)[C@@H](OC(C)=O)[C@@H]1OC(C)=O	MARV entry inh inconclusive (no result: FMDV antiviral, HCMV antiviral, HCV inh)
COc1ccc(/C=C/C(=O)NC(=S)NNC(=O)c2ccco2)cc1	MARV entry inh inconclusive, HCV inh inconclusive, Lassa entry inh 4.5µM
COc1cc(C2CC(=O)N(Cc3ccc(F)cc3)c3ccccc3S2)cc(OC)c1OC (stereo not drawn)	MARV entry inh inconclusive, FMDV antiviral 14.1µM, HCMV antiviral -82.2 (no result: HCV inh, Lassa entry inh)
Cc1oc(C(C)(C)C)cc1C(=O)NC(Cc1ccccc1)C(=O)O (stereo not drawn)	MARV entry inh inconclusive, HCMV antiviral -77, Lassa entry inh inconclusive
Cc1ccc(C)c(OCc2ccc(C(=O)Nc3ccc([N+](=O)[O-])cn3)o2)c1	FMDV antiviral inconclusive, HCV inh 2.5µM (no result: MARV entry inh, Lassa entry inh)
COc1ccc(N(C(=O)Cn2nnc(-c3ccc(F)cc3)n2)C(C)C(=O)NC2CCCC2)cc1 (stereo not drawn)	MARV entry inh inconclusive, HCV inh inconclusive
O=c1[nH][nH]c(C(F)(F)F)c1C=NCc1cccs1	HCMV antiviral -65 (no result: MARV entry inh, Lassa entry inh)
CC(O)CNc1nc2c(c(=O)n(C)c(=O)n2C)n1Cc1cccc(Br)c1 (stereo not drawn)	MARV entry inh inconclusive, HCV inh 11.2µM, Lassa entry inh inconclusive (no result: FMDV antiviral)
Cc1ccnc(NC(=O)c2sc3ccccc3c2Cl)c1	MARV entry inh 1.58µM, FMDV antiviral inconclusive, Lassa entry inh inconclusive
CCOC(=O)c1c(-c2ccc(F)cc2)csc1NC(=O)CCN1CCOCC1	none
CCCCCn1c(-c2ccc(OC)c(OC)c2)nc2ccccc21	MARV entry inh inconclusive (no result: HCV inh)
Cc1nn(-c2ccccc2)c(N2CCCC2)c1/C=N/NC(=S)Nc1ccccc1F	MARV entry inh inconclusive, HCMV antiviral -61, HCV inh inconclusive, Lassa entry inh inconclusive
O=C(Cc1cccc2ccccc12)Nc1cc(Cl)ccc1C(=O)O	none
OCc1ccc(O)c2ncccc12	MARV entry inh inconclusive, HCMV antiviral -98, HCV inh 11µM, Lassa entry inh inconclusive
CN(C(=O)c1ccc2c(c1)N(Cc1cccc(Cl)c1)C(=O)c1ccccc1S2(=O)=O)C1CCCCC1	HCMV antiviral -79.4, Lassa entry inh 10µM (no result: MARV entry inh, HCV inh)
COC(=O)CC1C(C)(C)C(=O)C2CC3C4=CC(=O)OC(c5ccoc5)[C@]4(C)CCC3[C@@]1(C)C2=O (stereo partly drawn)	none (no result: MARV entry inh, HCMV antiviral, HCV inh, Lassa entry inh)
CCS(=O)(=O)c1ncc(Cl)c(C(=O)N(Cc2ccccc2)Cc2ccco2)n1	MARV entry inh inconclusive, FMDV antiviral 14.1µM, HCMV antiviral -98.8, Lassa entry inh inconclusive (no result: HCV inh)
COc1ccc(N2CCN(C(=O)c3cc(S(=O)(=O)N4CCC(C)CC4)cn3C)CC2)cc1	none (no result: MARV entry inh, HCV inh)
Cc1ccc(OCCOc2cccc(C=C3C(=O)NC(=O)NC3=O)c2)c(C)c1	MARV entry inh inconclusive, FMDV antiviral 14µM, Lassa entry inh inconclusive
FC(F)Sc1ccc(NC(=S)NC(c2ccccc2)c2ccccc2)cc1	MARV entry inh 18.3µM, FMDV antiviral inconclusive, HCMV antiviral -97.6, HCV inh inconclusive, Lassa entry inh inconclusive
CCCC(=O)N1CCN(c2ccc(NC(=O)c3cc4ccccc4o3)cc2)CC1	MARV entry inh inconclusive, FMDV antiviral 25µM, HCV inh 10µM
C[C@H](NS(=O)(=O)c1ccc(Cl)cc1)C(=O)OCC(=O)NCCc1ccc(S(N)(=O)=O)cc1	none (no result: MARV entry inh, Lassa entry inh)
CC1=C(C(=O)Nc2ccccc2)C(c2ccc(Cl)cc2)n2c(s/c(=C/c3cccc(OCC(=O)O)c3)c2=O)=N1 (stereo not drawn)	HCMV antiviral -68
CC/C(=N/NC(=O)c1ccc2c(c1)OCO2)c1ccccc1O	HCMV antiviral -98, HCV inh 3.2µM (no result: MARV entry inh, Lassa entry inh)
CCC1C(=O)NCCN1Cc1ccc2c(c1)CN(Cc1cccc(OC)c1OC)CCO2 (stereo not drawn)	none (no result: MARV entry inh, HCMV antiviral, HCV inh, Lassa entry inh)
COc1cccc(CNC(=O)c2ccc3nc(-c4ccc(F)cc4)c(-c4ccc(F)cc4)nc3c2)c1	Lassa entry inh inconclusive (no result: MARV entry inh, HCV inh)
Oc1ccc(C[C@@H]2CNCCN2CCC23CC4CC(CC(C4)C2)C3)cc1	FMDV antiviral inconclusive, HCMV antiviral -87, HCV inh inconclusive (no result: MARV entry inh, Lassa entry inh)
Cc1cc(C)c2nc(SCC(=O)N3CC(=O)Nc4ccccc43)c(C#N)cc2c1	MARV entry inh inconclusive, FMDV antiviral inconclusive, HCMV antiviral -88, HCV inh 7.9µM, Lassa entry inh inconclusive
Cc1cc(C)c(OCCCCNCc2ccccc2)c(Cl)c1	MARV entry inh inconclusive, HCV inh 11µM, Lassa entry inh inconclusive
C/C(=N\NC(=O)COc1cccc(C)c1)c1ccc2ccccc2c1O	HCMV antiviral -77, HCV inh 11µM (no result: MARV entry inh, Lassa entry inh)
CN1CCN(c2nc3c(S(=O)(=O)c4ccccc4)nnn3c3ccsc23)CC1	none (no result: MARV entry inh, HCV inh)
C[N+](C)(C)CCN1CCc2ccccc21	none (no result: MARV entry inh, HCV inh, Lassa entry inh)
CC1(C)CC[C@]2(C(=O)O)CC[C@]3(C)C(=CC[C@@H]4[C@@]5(C)CC[C@H](O[C@@H]6O[C@H](C(=O)O)[C@@H](O)[C@H](O[C@@H]7OC[C@H](O)[C@H](O)[C@H]7O)[C@H]6O)C(C)(C)[C@@H]5CC[C@]43C)[C@@H]2C1	HCMV antiviral -100.4, HCV inh 11.2µM (no result: MARV entry inh, Lassa entry inh)
Clc1ccccc1-c1nnc2sc(-c3ccncc3)nn12	none (no result: MARV entry inh, Lassa entry inh)

Compound activity as filed in PubChem.
